Reference: PubChem BioAssay AID504462 (Sanford-Burnham Center for Chemical Genomics, 2011)
Values joined by “and” are separate entries in the source; they are usually repeats but may differ in a detail not shown here. Equal entries are not always repeated. Out of some 340,000 compounds screened, about 1,700 (0.5%) were called active. No stated cut-off is given here; in the data, active means inhibition above about 40%; inactive means the rest. Only a selection was taken, and actives are over-represented in it overall.

Each compound was assayed against Cysteine protease ATG4B (Homo sapiens) (UniProt Q9Y4P1) (assay: blockers of ATG4B cysteine protease activity – biochemical, fluorescence, uHTS, primary screen (AID 504462)). Settings: ATG4B cleavage of LC3-PLA2, NBD-HPC fluorescence, 1 h; at 8.33 µM; stronger effect = higher value.
Chain of Cysteine protease ATG4B (Homo sapiens) (Q9Y4P1 whole entry, looked up): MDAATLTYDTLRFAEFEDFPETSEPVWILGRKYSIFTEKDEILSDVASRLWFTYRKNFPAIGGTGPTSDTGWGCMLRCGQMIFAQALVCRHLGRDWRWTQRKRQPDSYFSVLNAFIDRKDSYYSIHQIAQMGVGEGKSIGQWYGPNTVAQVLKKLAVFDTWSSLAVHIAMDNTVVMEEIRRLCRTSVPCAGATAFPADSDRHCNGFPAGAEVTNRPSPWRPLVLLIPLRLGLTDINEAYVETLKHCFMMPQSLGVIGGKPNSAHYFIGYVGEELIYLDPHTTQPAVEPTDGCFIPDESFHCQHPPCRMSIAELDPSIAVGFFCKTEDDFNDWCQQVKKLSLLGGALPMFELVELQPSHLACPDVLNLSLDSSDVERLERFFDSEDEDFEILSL
With `COc1ccc(C)cc1NC(=O)CSc1nnc2ccc(-c3ccccn3)nn12` the inhibition was -1.16% (inactive).
For `O=C(OCc1cc(Cl)ccc1OC(F)F)c1cccnc1`, the inhibition was -2.74% (inactive).
With `CCOC(=O)N1CCC(NC(=O)Cn2cc3c(n2)CCCCC3)CC1` the inhibition was -3.87% (inactive).
`Cc1ccc(CNC(=O)c2cccnc2Cl)cc1` was tested, and the inhibition was -10.1% (inactive).
With `COc1ccc(CNC(=O)C2(CC3CC(c4ccccc4)=NO3)CCN(C(=O)c3cccc(O)c3)CC2)cc1` (configuration not stated) the inhibition was -7.3% (inactive).
With `CC(C)(C)Cc1nnc(NC(=O)c2cc(-c3ccccc3)nc3ccccc23)s1` the inhibition was 10.4% (inactive).
`O=C(c1ccco1)N1CCN(CC(=O)N(C2CCCCC2)C2CCS(=O)(=O)C2)CC1` (configuration not stated) was tested, and the inhibition was 0.94% (inactive).
In the case of `Cc1ccc(NC(=O)CC2S/C(=N/N=C3\CCCc4ccccc43)NC2=O)cc1` (configuration not stated), the inhibition is reported as 41.3% (active).
In the case of `COc1ccc(NC(=O)C(CC(C)C)NS(=O)(=O)c2ccc3c(c2)CCN3C(C)=O)cc1OC` (configuration not stated), the inhibition is reported as -5.12% (inactive).
`O=C(c1ccc(S(=O)(=O)N2CCCC2)cc1)N1CCN(c2ccccc2F)CC1` was tested, and the inhibition was 0.98% (inactive).
For `CN(Cc1ccc(F)cc1Cl)S(=O)(=O)c1cccs1`, the inhibition was 11% (inactive).
With `Cc1ccc(C)c(NC(=O)C(c2ccccc2)N2CCN(CC(=O)NC3CC3)CC2)c1` (configuration not stated) the inhibition was 8.15% (inactive).
In the case of `COC(=O)c1ccc(CNC(=O)Cn2cc(C)c(=O)[nH]c2=O)cc1`, the inhibition is reported as -5.77% (inactive).
For `CCc1cccc(C)c1N1C(=O)CN(Cc2ccccc2)C1=S`, the inhibition was 88.4% (active).
For `COc1ccc(NC(=O)CC2SC(N3CCCCC3)=NC2=O)cc1OC` (configuration not stated), the inhibition was -1.9% (inactive).
In the case of `COC(=O)[C@H](Cc1ccccc1)NC(=O)[C@@H]1C[C@H]1[C@@H](NC(=O)OCc1ccccc1)c1ccccc1`, the inhibition is reported as 3.57% (inactive).
With `C/C(=N\NC(=O)CSc1nc2ccccc2c(=O)n1-c1ccccc1C)c1cccs1` the inhibition was 8.49% (inactive).
`Cc1c(Cl)cccc1NC(=O)Nc1ccc(C(=O)N2CCCC2)cc1` was tested, and the inhibition was 40.6% (active).
For `Cc1ccc(-c2ccc(=O)n(Cc3ccc(F)cc3Cl)n2)cc1`, the inhibition was 17.9% (inactive).
`COc1ccc(NC(=O)CNc2cc(S(=O)(=O)N3CCOCC3)ccc2N2CCOCC2)c(OC)c1` was tested, and the inhibition was -0.66% (inactive).
`Cc1c(/C=N\NC(=O)c2cc3ccccc3o2)c2ccccc2n1C` was tested, and the inhibition was -15.2% (inactive).
For `O=C(CSc1nnc(-c2cccs2)n1Cc1ccccc1)N1CCc2ccccc2C1`, the inhibition was 31.5% (inactive).
`Fc1ccccc1N=C1Nc2cccc3cccc1c23` was tested, and the inhibition was -6.86% (inactive).
`CC(OC(=O)c1ccc(-n2cnnn2)cc1)C(=O)NCc1ccccc1` (configuration not stated) was tested, and the inhibition was -0.42% (inactive).
`COc1ccc(-n2nc3c(c2NC(=O)c2ccc(N4C(=O)CCC4=O)cc2)CSC3)cc1` was tested, and the inhibition was 1.88% (inactive).
With `COC(=O)c1c(NC(=O)CN(c2ccc(C)c(C)c2)S(C)(=O)=O)sc2c1CCCC2` the inhibition was -3.55% (inactive).
`CN(Cc1c(F)cccc1Cl)S(=O)(=O)c1cccs1` was tested, and the inhibition was 49.8% (active).
With `O=C(CSc1nnnn1C1CCCC1)Nc1ccc2c(c1)OCCO2` the inhibition was -5.58% (inactive).
For `O=C(c1ccc(OC2CCN(C(=O)c3cccnc3)CC2)cc1)N1CCCCCC1`, the inhibition was 19.9% (inactive).
In the case of `Cc1cccc(N2O[C@H]3C=CC2CCCC3)n1`, the inhibition is reported as -2.38% (inactive).
`CCc1ccc(N(CC(=O)Nc2sc3c(c2C(=O)OC)CCCC3)S(C)(=O)=O)cc1` was tested, and the inhibition was -5.39% (inactive).
`O=C1Nc2cc(Cl)c(Cl)cc2N(O)N1c1ccccc1Cl` was tested, and the inhibition was 0.16% (inactive).
With `CCCCn1c(N)c(N(CC(C)C)C(=O)CSc2ccc([N+](=O)[O-])cc2)c(=O)[nH]c1=O` the inhibition was 8.17% (inactive).
For `O=C(COCc1cc(-c2ccc3c(c2)OCO3)on1)N1CCN(c2cccc(Cl)c2)CC1`, the inhibition was 5.35% (inactive).
For `CCc1ccc(/C=C2\SC(N3CCOCC3)=NC2=O)cc1`, the inhibition was -5.05% (inactive).
For `COc1ccccc1CNC(=O)COC(=O)c1cccs1`, the inhibition was 0.37% (inactive).
In the case of `Fc1ccc2[nH]c3c(N4CCN(Cc5ccc6c(c5)OCO6)CC4)ncnc3c2c1`, the inhibition is reported as 48.4% (active).
With `Cc1ccc(C)c2c1cc(C)c1nnc(SCC(=O)Nc3cccc(C(=O)O)c3)n12` the inhibition was -4.22% (inactive).
With `Cc1ccc(C(=O)C[n+]2cc(-c3ccccc3)n3c2CCCCC3)cc1` the inhibition was 10.8% (inactive) and 3.23% (inactive).
In the case of `CCOC(=O)C1=C(C)c2ccccc2OC1(C)C(=O)OCC` (configuration not stated), the inhibition is reported as 2.41% (inactive).
`CC(C)(C)c1ccc(C(=O)NCc2ccco2)cc1` was tested, and the inhibition was -10.7% (inactive).
For `CCc1ccc2c(c1)C(c1ccc([N+](=O)[O-])cc1)=NNC(c1ccccc1)=N2`, the inhibition was 61% (active).
`CC(=O)Nc1ccc(C(=O)Nc2nc(-c3cc(C)n(Cc4ccccc4)c3C)cs2)cc1` was tested, and the inhibition was 43.1% (active).
`COc1ccc(Br)cc1C(=O)Nc1cccc(C)c1C` was tested, and the inhibition was 7.75% (inactive).
For `Nc1nc(SCC(=O)NCCN2CCOCC2)nc2sc3c(c12)CCC3`, the inhibition was -9.91% (inactive).
With `COC(=O)CN(c1nc(C)c(Cl)c(OC)n1)S(=O)(=O)c1ccc(C)cc1` the inhibition was 11.3% (inactive).
In the case of `COc1cnc(-c2ccccn2)nc1Oc1ccc(C(C)(C)C)cc1`, the inhibition is reported as 59.3% (active).
For `Cn1cccc1/C=C1\SC(=S)N(NC(=O)c2ccc(Cl)cc2)C1=O`, the inhibition was 11.7% (inactive).
For `Cc1cc(C)nc(SCc2ccccc2C#N)n1`, the inhibition was 4.39% (inactive).
With `Cn1c2ccccc2c2c(C(=O)N3CCN(c4ccc(F)cc4)CC3)cn(C3CCCC3)c(=O)c21` the inhibition was -29.5% (inactive).
In the case of `CCOC(=O)CCCNC(=O)COC(=O)c1cc(Br)c(Br)s1`, the inhibition is reported as -7.58% (inactive).
In the case of `Cc1nn(-c2ccccc2)c(C)c1/C=N/NC(=O)CSc1nc2ccccc2c(=O)n1-c1ccccc1`, the inhibition is reported as 45.1% (active).
For `COCC(C)n1c(SCC(=O)NC2CCCCC2C)nc2ccccc2c1=O` (configuration not stated), the inhibition was -0.82% (inactive).
With `CC(C)(C)c1ccc(OC2=CS(=O)(=O)c3ccccc32)cc1` the inhibition was 46.1% (active).
`CCN(CC)S(=O)(=O)c1ccc(N(C)Cc2ccc(C(F)(F)F)cc2)nc1` was tested, and the inhibition was -7.77% (inactive).
In the case of `Cc1nc2sc3c(c2c(=O)n1NC(=O)CCl)CCCC3`, the inhibition is reported as -3.09% (inactive).
`O=C(CNC(=O)c1ccc(Br)o1)NCC1CCCO1` (configuration not stated) was tested, and the inhibition was -6.66% (inactive).
With `Cc1ccc(S(=O)(=O)N(Cc2cccc([N+](=O)[O-])c2)C(=O)N2CCN(C)CC2)cc1` the inhibition was 3.55% (inactive).
With `CC(=O)c1c(C)n(-c2ccc(N(C)C)cc2)c2ccc(OCC(N)=O)cc12` the inhibition was 82.1% (active).
For `Cc1cc(C)n(-c2nnc(C)n2NC(=O)c2cccc(Cl)c2)n1`, the inhibition was -11.2% (inactive).
For `O=C1N=C(N2CCc3ccccc3C2)S/C1=C\c1ccc(O)cc1`, the inhibition was 67.7% (active).
With `O=C1c2ccccc2C(=O)N1CCCc1nc(-c2ccccc2)no1` the inhibition was 3.08% (inactive).
In the case of `COc1cccc(N2C(=O)CN(Cc3ccccc3)C2=S)c1`, the inhibition is reported as 25.8% (inactive).
For `O=C(NCCCc1ccccc1)C(=O)c1c[nH]c2ccccc12`, the inhibition was 0.84% (inactive).
For `Cn1cccc1C(=O)N1CCc2ccccc2C1`, the inhibition was -0.25% (inactive).
For `O=C(Nc1ccc(F)c(Cl)c1)C1CCN(S(=O)(=O)c2cccnc2)CC1`, the inhibition was -11.3% (inactive).
For `O=C(C1CC1)N1CCN=C1SCc1ccc(Cl)cc1`, the inhibition was -5.2% (inactive).
For `CCOC(=O)c1c(C)oc2ccc(OCC(=O)N(CC)CC)cc12`, the inhibition was -8.98% (inactive).
For `COc1cc(/C=C/C(=O)O)cc(S(=O)(=O)Nc2ccccc2SC)c1OC`, the inhibition was -3.57% (inactive).
With `COc1ccc(NCCc2ccccn2)cc1` the inhibition was -5.58% (inactive).
With `CCc1ccc(-n2c(SCc3cc(=O)n4cc(Br)ccc4n3)nc3[nH]ncc3c2=O)cc1` the inhibition was -11.3% (inactive).
In the case of `Cc1ccc(C)c(-n2cc(CN3CCN(C(=O)c4ncn[nH]4)CC3)c(-c3ccccc3)n2)c1`, the inhibition is reported as 2.98% (inactive).
With `Cc1ccccc1CSc1nnc(-c2ccccc2)c(=O)[nH]1` the inhibition was 11.3% (inactive).
`COc1ccc(Br)cc1C(=O)NC(=S)Nc1cc(-c2nc3ccccc3[nH]2)ccc1C` was tested, and the inhibition was 65% (active).
In the case of `Cc1ccccc1-n1c(C)cc(/C=C2\NC(=O)NC2=O)c1C`, the inhibition is reported as -2.07% (inactive).
`CCOC(=O)c1[nH]c2ccccc2c1N=C(C)N(CC)CC` was tested, and the inhibition was -9.79% (inactive).
`CC(Sc1nnc(-c2ccccc2F)n1C1CC1)C(N)=O` (configuration not stated) was tested, and the inhibition was -8.94% (inactive).
`Cc1ccc(Nc2cc(=O)n(C3CCCCC3)c(=O)[nH]2)cc1C` was tested, and the inhibition was 49.4% (active).
With `Cc1cccc(C)c1N1CCN(S(=O)(=O)N2CCCCC2)CC1` the inhibition was 54.5% (active).
`COc1ccc(NC(=O)COc2ccc(C(=O)c3ccc(F)cc3)cc2)cc1S(N)(=O)=O` was tested, and the inhibition was 97.7% (active).
`O=C(Nc1nnc(SCc2c(Cl)cccc2Cl)s1)c1cccc([N+](=O)[O-])c1` was tested, and the inhibition was 7.45% (inactive).
`Cc1cccc(NC(=S)NCCc2ccc(Cl)cc2)c1C` was tested, and the inhibition was 48.4% (active).
For `CC1(C)Cc2cccc(OCC(=O)Nc3nccs3)c2O1`, the inhibition was -9.2% (inactive).
`O=C(O)c1ccc(S(=O)(=O)N2CCOCC2)o1` was tested, and the inhibition was 0.56% (inactive).
In the case of `CCOc1ccc(-n2c(SCC(=O)OC)nc3sc4c(c3c2=O)CCN(C)C4)cc1`, the inhibition is reported as 5.88% (inactive).
With `COc1ccc2c(c1)CCc1c(C(=O)N3CCCC3)noc1-2` the inhibition was -6.35% (inactive).
With `Cc1ccccc1OCc1nnc(SCC(=O)N2c3ccccc3Sc3ccc(Cl)cc32)o1` the inhibition was -8.7% (inactive).
With `CSc1nc(-c2ccco2)nn1C(=O)c1ccccc1Cl` the inhibition was 0.74% (inactive).
With `Cc1cc(SCc2c(F)cccc2Cl)nc(=O)[nH]1` the inhibition was -6.36% (inactive).
With `Cc1sc2nc(CC(N)=O)[nH]c(=O)c2c1-c1ccccc1` the inhibition was 5.21% (inactive).
In the case of `O=C(Nc1cccc(Cl)c1N1CCOCC1)c1ccc2c(c1)OCCO2`, the inhibition is reported as 33.9% (inactive).
`O=C(O)c1ccc([N+](=O)[O-])cc1Sc1ccsc1` was tested, and the inhibition was 5.83% (inactive).
